From PubChem BioAssay
An excerpt weighted towards active compounds, which were near 3.6% of everything screened.
Peg3 prom inh – Peg3 promoter-driven luciferase inhibitors, primary screen, cell-based, HeLa, luciferase luminescence; AID 588405, 2011; inhibition, % at 20 µM; HeLa PEG-Prom luciferase reporter, overnight; 1.7% of 360,000 active;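 active means inhibition of at least 50% at 20 µM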
Mdm2 MdmX PPI – inhibitors of human Mdm2-MdmX association, primary screen, cell-based, luminescence, split luciferase, SaOS-2, uHTS; Protein Mdm4 (Homo sapiens) + E3 ubiquitin-protein ligase Mdm2 (Homo sapiens), …; SaOS-2 split-luciferase Mdm2/MdmX complementation; inhibition, % at 8 µM; 3% of 330,000 active;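 active means inhibition of at least 50% at 8 µM in the primary screen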
Target sequence (O15151 whole entry, looked up): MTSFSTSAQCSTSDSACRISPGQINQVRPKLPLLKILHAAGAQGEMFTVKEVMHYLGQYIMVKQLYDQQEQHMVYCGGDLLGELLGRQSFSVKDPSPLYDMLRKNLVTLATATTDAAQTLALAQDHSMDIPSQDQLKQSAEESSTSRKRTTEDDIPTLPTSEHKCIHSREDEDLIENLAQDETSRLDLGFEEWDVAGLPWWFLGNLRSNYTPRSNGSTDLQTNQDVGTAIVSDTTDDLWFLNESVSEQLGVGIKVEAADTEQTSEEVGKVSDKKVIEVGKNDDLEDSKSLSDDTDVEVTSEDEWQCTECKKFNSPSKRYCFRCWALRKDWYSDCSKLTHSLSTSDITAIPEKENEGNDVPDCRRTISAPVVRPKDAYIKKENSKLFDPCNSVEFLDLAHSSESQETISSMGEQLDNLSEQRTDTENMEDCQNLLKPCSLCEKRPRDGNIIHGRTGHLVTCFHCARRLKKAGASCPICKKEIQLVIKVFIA
Target sequence (Q00987 whole entry, looked up): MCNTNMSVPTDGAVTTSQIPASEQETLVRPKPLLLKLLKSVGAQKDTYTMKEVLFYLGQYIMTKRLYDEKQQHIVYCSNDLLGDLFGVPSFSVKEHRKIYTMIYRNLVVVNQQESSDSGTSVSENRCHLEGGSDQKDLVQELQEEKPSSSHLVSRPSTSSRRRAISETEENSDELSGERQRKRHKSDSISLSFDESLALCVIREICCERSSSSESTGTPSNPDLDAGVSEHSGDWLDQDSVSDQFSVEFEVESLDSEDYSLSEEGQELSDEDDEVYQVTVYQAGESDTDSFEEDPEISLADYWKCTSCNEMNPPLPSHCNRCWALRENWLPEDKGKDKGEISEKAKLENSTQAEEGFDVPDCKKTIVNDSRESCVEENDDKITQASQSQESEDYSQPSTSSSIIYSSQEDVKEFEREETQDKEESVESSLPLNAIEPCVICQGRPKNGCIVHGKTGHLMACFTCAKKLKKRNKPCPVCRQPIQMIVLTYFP
HSP90 inh – HSP90 inhibitors, primary screen, cell lysate, luminescence; Heat shock protein HSP 90 (rabbit reticulocyte lysate; luciferase refolding); Rabbit reticulocyte lysate, luciferase refolding luminescence, 3 h; inhibition, % at 5.6 µM; 0.91% of 290,000 active; AID 1789, 2009;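 active means inhibition above the screen-wide mean plus 3 SD, computed separately per campaign, cut at about 16% in these data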;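 further: 0% = DMSO wells and 100% = 60 µM geldanamycin wells; inhibitors lower the luminescence because luciferase stays unfolded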
CF NFkB inh – inhibitors of PAF-induced NF-kB signaling, primary screen, cell-based, GFP fluorescence, uHTS; inhibition, % at 5 µM; KKLEB NF-kB-GFP reporter, GFP fluorescence overnight; 0.86% of 360,000 active;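 active means at least 50% inhibition at 5 µM, scaled per plate between neutral and stimulator controls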;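 further: PAF is a Pseudomonas aeruginosa culture filtrate used as stimulus; plate controls were PAF-stimulated DMSO wells for no effect and unstimulated DMSO wells for full effect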
KKLEB cytotox – cytotoxicity in KKLEB CF airway cells, primary screen, cytotoxicity control for CF NF-kB inhibitor project, cell-based, uHTS, fluorescence assay plates; KKLEB CF airway cells viability, ATPlite luminescence, overnight; hits give low values; cells stimulated with P. aeruginosa culture filtrate; activity change (cytotoxicity), % at 5 µM; 0.36% of 360,000 active; AID 602141, 2011;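 active means corrected activity change at or below -50% at 5 µM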
LGR2 antag – inhibitors of bursicon-induced LGR2 CRE-luciferase signal, primary screen, cell-based, HEK293, CRE-luciferase reporter, bursicon stimulation; inhibition, % at 9.99 µM; bursicon-stimulated, 4 h; 0.35% of 380,000 active;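 active means drop in luminescence signal, shown as inhibition above about 50% in the replicate tests, limit read from the data, passing the limit was not always enough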;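 further: agonist challenge used bursicon conditioned medium at about half maximal strength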
CF NFkB inh conf – inhibitors of PAF-induced NF-kB signaling, retest, confirmation, cell-based, GFP fluorescence, single concentration. KKLEB CF airway cells, overnight. 64% of 1,300 active. inhibition, % at 5 µM. shares compounds with CF NFkB inh; in the data active means inhibition above about 40%;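 further: stimulus PAF is a Pseudomonas aeruginosa filtrate and not platelet activating factor; plate controls were DMSO wells with stimulus for no effect and unstimulated DMSO wells for full effect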
* = called active by the depositor.

How did C[C@@H]1CN([C@H](C)CO)C(=O)Cc2cc(NC(=O)CCN3CCOCC3)ccc2O[C@@H]1CN(C)C(=O)Nc1ccccc1 do in these assays?
LGR2 antag: -0.5

How did COc1cccc(S(=O)(=O)N(C)C[C@@H]2Oc3ncccc3C(=O)N([C@H](C)CO)C[C@@H]2C)c1 do in these assays?
LGR2 antag: 2.7

What do the screens show for `O=C(NC1CCCC1)N1CC(=O)N2[C@@H](CO)[C@H](c3ccc(-c4cccnc4)cc3)[C@@H]2C1`?
LGR2 antag: 1.6

Results for O=C(CCS(=O)(=O)c1ccccc1)N(CCCN1CCOCC1)c1nc2ccc(F)cc2s1 ?
Peg3 prom inh: 94.3*; Mdm2 MdmX PPI: 44.7; CF NFkB inh: 59.1*; KKLEB cytotox: -38.2; LGR2 antag: -26.8; CF NFkB inh conf: 1.9

What do the screens show for `Cc1c(C(=O)N2CCC(Cc3ccccc3)CC2)cccc1[N+](=O)[O-]`?
Peg3 prom inh: 16.8; Mdm2 MdmX PPI: 15.2; HSP90 inh: 4.5; CF NFkB inh: 51.2*; KKLEB cytotox: -4.4; LGR2 antag: 25.7; CF NFkB inh conf: 43.1*

How did COc1cccc(C(=O)N2C(C(C)C)COc3cc(Br)ccc3S2(=O)=O)c1 (stereo unspecified) do in these assays?
Peg3 prom inh: 40.8; CF NFkB inh: 50.5*; KKLEB cytotox: 27.3; LGR2 antag: 17.0; CF NFkB inh conf: 55.0*

How did CCOc1ccccc1C1C(C(=O)OC)=C(N)OC2=C1C(=O)CCC2 (stereo unspecified) do in these assays?
Peg3 prom inh: 0.0; Mdm2 MdmX PPI: -18.2; HSP90 inh: 3.4; CF NFkB inh: 2.8; KKLEB cytotox: 3.4

How did CC(=O)Nc1ccc(/C=C2/Sc3ccccc3C2=O)cc1 do in these assays?
Peg3 prom inh: -111.7; Mdm2 MdmX PPI: 13.7; HSP90 inh: -2.1; CF NFkB inh: 10.4; KKLEB cytotox: 4.5

Results for COc1cccc(C(=O)Nc2ccc3c(c2)C(=O)N(C)C[C@@H](OC)[C@@H](C)CN(CCc2ccccc2)[C@@H](C)CO3)c1 ?
LGR2 antag: 4.8

How did NC(c1csc(NC(=O)Nc2cccc(Cl)c2)n1)c1ccccc1Cl (stereo unspecified) do in these assays?
Peg3 prom inh: 99.5*; CF NFkB inh: 91.1*; KKLEB cytotox: -15.6; LGR2 antag: 42.0; CF NFkB inh conf: 76.8*

What do the screens show for `Cc1c(Cl)cccc1NC(=O)COC(=O)c1c2c(nc3ccccc13)CCN(Cc1ccccc1)C2`?
Peg3 prom inh: 59.8*; Mdm2 MdmX PPI: 37.6; HSP90 inh: 0.7; CF NFkB inh: 61.9*; KKLEB cytotox: -21.5; CF NFkB inh conf: 76.0*

What do the screens show for `Cc1cc(C)cc(OCC(=O)Nc2ccccc2C(=O)NCc2ccco2)c1`?
Peg3 prom inh: -10.4; Mdm2 MdmX PPI: -0.7; HSP90 inh: -0.4; CF NFkB inh: 3.9; KKLEB cytotox: 7.7

What do the screens show for `CC(C)Cn1c(C(C)C)nc([N+](=O)[O-])c1S(=O)(=O)c1ccc(F)cc1`?
Peg3 prom inh: 33.8; Mdm2 MdmX PPI: 39.6; HSP90 inh: 6.6; CF NFkB inh: 58.5*; KKLEB cytotox: -35.8; CF NFkB inh conf: 5.2

Results for Cc1nn(-c2ccccn2)c2c1-c1nc(N)ncc1CC2 ?
Peg3 prom inh: -235.1; Mdm2 MdmX PPI: 23.1; HSP90 inh: 1.1; CF NFkB inh: 57.9*; KKLEB cytotox: -11.5; CF NFkB inh conf: 54.4*

How did N/C(=N\OC(=O)C12CC3CC(CC(C3)C1)C2)c1ccccn1 do in these assays?
Peg3 prom inh: -110.9; Mdm2 MdmX PPI: 43.9; HSP90 inh: -2.3; CF NFkB inh: 9.1; KKLEB cytotox: 5.1; LGR2 antag: -50.7

How did OCCn1cnc2c(SCc3ccccc3)ncnc21 do in these assays?
Peg3 prom inh: -70.0; CF NFkB inh: -20.7; KKLEB cytotox: 20.4; LGR2 antag: -16.3
